Compounds without any hit were thinned out: in the full panel of roughly 79,000, 15% have a hit. Activity calls are given as the source filed them. No stated cut-off is given here; in the data, active means growth inhibition above about 70%; inactive means the rest.
How the values were obtained:
[1] = NCI Yeast Anticancer Drug Screen. Data for the rad50 strain (AID 155);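 further: 0% = growth of vehicle-only cultures of the same strain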; details: S. cerevisiae rad50 strain growth inhibition, hits give high values
Procedure, shortened: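 Vehicle-treated cultures provide the reference for the growth inhibition reported for compound-exposed, repair-deficient yeast.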

[2] = NCI Yeast Anticancer Drug Screen. Data for the mec2-1 strain (AID 157); details: S. cerevisiae mec2-1 strain, hits give high values
Procedure, shortened: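 Readout is yeast growth inhibition, normalised to vehicle-treated controls, in the mec2-1 strain exposed to compound.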

[3] = NCI Yeast Anticancer Drug Screen. Data for the sgs1 mgt1 strain (AID 161);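 further: 0% = growth of cultures given vehicle only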; details: S. cerevisiae sgs1 mgt1 strain, hits give high values
Procedure, shortened: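 Growth of a repair-deficient yeast mutant was monitored after compound treatment and expressed as inhibition relative to vehicle-treated cultures.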

[4] = NCI Yeast Anticancer Drug Screen. Data for the cln2 rad14 strain (AID 165);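 further: 0% = growth equal to vehicle treated cultures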; details: S. cerevisiae cln2 rad14 strain, hits give high values
Procedure, shortened: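 Relative to vehicle controls, growth inhibition of compound-treated cln2 rad14 yeast was recorded.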

[5] = NCI Yeast Anticancer Drug Screen. Data for the bub3 strain (AID 167); details: S. cerevisiae bub3 mutant strain, hits give high values
Procedure, shortened: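 Mutant yeast screening strain plus compound; vehicle-treated cultures serve as the 0% inhibition reference.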

[6] = NCI Yeast Anticancer Drug Screen. Data for the mlh1 rad18 strain (AID 175); details: S. cerevisiae mlh1 rad18 strain growth inhibition, hits give high values
Procedure, shortened: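 Test agents were incubated with a yeast strain of defined genotype (DNA damage repair defect). Inhibition of growth was derived by comparison with vehicle-exposed cultures.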

[7] = at 5.0 µM (retest, dose inferred, filed as 0.5)
[8] = at 50.0 µM (retest, dose inferred, filed as 5.0)

Measured: growth inhibition

S=C(Nc1ccc2cn[nH]c2c1)Nc1ccc2cn[nH]c2c1
active: [1]; at 50.0 µM 79.1%
inactive: [1]; [7] 7% | [1]; [8] 46% | [2]; [7] 16% | [2]; [8] 0% | [2]; at 50.0 µM -12.9% | [3]; [7] -5% | [3]; [8] 5% | [3]; at 50.0 µM 30.9% | [4]; [7] -25% | [4]; [8] 2% | [4]; at 50.0 µM -1.15% | [5]; [7] 7% | [5]; [8] 1% | [5]; at 50.0 µM 40% | [6]; [7] 2% | [6]; [8] 17% | [6]; at 50.0 µM 41.9%

CCN(CC)CCCNc1ccc([N+](=O)[O-])c2nc3ccc(OC)cc3c(N)c12
inactive: [1]; [7] -13% | [1]; [8] 62% | [1]; at 50.0 µM 44.2% | [2]; [7] -20% | [2]; [8] 27% | [2]; at 50.0 µM -5.3% | [3]; [7] -7% | [3]; [8] 44% | [4]; [7] 2% | [4]; [8] 31% | [4]; at 50.0 µM 19.6% | [5]; [7] -11% | [5]; [8] 54% | [5]; at 50.0 µM 13.6% | [6]; [7] -39% | [6]; at 50.0 µM 62%
active: [3]; at 50.0 µM 79.2% | [6]; [8] 74%

CCC1=C(c2ccccc2)C(O)(c2ccccc2)C(CC)C1=O (stereo not given)
inactive: [1]; [7] -3% | [2]; [7] -5% | [3]; [7] -7% | [4]; [7] 5% | [5]; [7] -4% | [6]; [7] -2%
active: [1]; [8] 99% | [1]; at 50.0 µM 94% | [2]; [8] 99% | [2]; at 50.0 µM 92.5% | [3]; [8] 99% | [3]; at 50.0 µM 97.3% | [4]; [8] 99% | [4]; at 50.0 µM 92.2% | [5]; [8] 99% | [5]; at 50.0 µM 97.7% | [6]; [8] 98% | [6]; at 50.0 µM 97.8%

CC(=O)Oc1ccccc1N(C(C)=O)S(=O)(=O)c1ccc(C)cc1
inactive: [1]; [7] 16% | [2]; [7] 12% | [3]; [7] 11% | [4]; [7] 1% | [5]; [7] -2% | [6]; [7] 34%
active: [1]; [8] 98% | [1]; at 50.0 µM 95.7% | [2]; [8] 99% | [2]; at 50.0 µM 97.5% | [3]; [8] 99% | [3]; at 50.0 µM 96.2% | [4]; [8] 99% | [4]; at 50.0 µM 98.5% | [5]; [8] 99% | [5]; at 50.0 µM 99.2% | [6]; [8] 99% | [6]; at 50.0 µM 98.8%

O=C(O)CCC(=O)c1ccc2c(c1)CCCC2
active: [1]; at 50.0 µM 71.7% | [3]; at 50.0 µM 77.2% | [6]; at 50.0 µM 77.6%
inactive: [1]; [7] -5% | [1]; [8] -1% | [2]; [7] -9% | [2]; [8] 19% | [2]; at 50.0 µM 42.1% | [3]; [7] -5% | [3]; [8] 0% | [4]; [7] 1% | [4]; [8] 25% | [4]; at 50.0 µM -24.1% | [5]; [7] -16% | [5]; [8] -48% | [5]; at 50.0 µM 20.7% | [6]; [7] 0% | [6]; [8] -6%

CCCCCCCCCCCCCCCC(=O)NCC[N+](CC)(CC)Cc1ccc(C[N+](CC)(CC)CCNC(=O)CCCCCCCCCCCCCCC)cc1
active: [1]; [7] 99% | [1]; [8] 99% | [1]; at 50.0 µM 99.3% | [2]; [7] 99% | [2]; [8] 100% | [2]; at 50.0 µM 99.6% | [3]; [7] 99% | [3]; [8] 100% | [3]; at 50.0 µM 99.5% | [4]; [7] 99% | [4]; [8] 99% | [4]; at 50.0 µM 99.3% | [5]; [7] 98% | [5]; [8] 99% | [5]; at 50.0 µM 99.5% | [6]; [7] 97% | [6]; [8] 99% | [6]; at 50.0 µM 99.3%

COc1cccc(-c2cc(=O)c3c(C)ccnc3[nH]2)c1
active: [1]; at 50.0 µM 80.5% | [3]; at 50.0 µM 70.8%
inactive: [1]; [7] 8% | [1]; [8] 8% | [2]; [7] 4% | [2]; [8] 4% | [2]; at 50.0 µM 49.8% | [3]; [7] 15% | [3]; [8] 15% | [4]; [7] -4% | [4]; [8] -4% | [4]; at 50.0 µM 30% | [5]; [7] -9% | [5]; [8] -9% | [5]; at 50.0 µM 68% | [6]; [7] 14% | [6]; [8] 14% | [6]; at 50.0 µM 61.8%

CN(C)c1ccc(SC(=S)NCc2ccccc2)cc1
active: [1]; [8] 92% | [1]; at 50.0 µM 97.5% | [2]; [8] 92% | [2]; at 50.0 µM 98.2% | [3]; [8] 82% | [3]; at 50.0 µM 96.3% | [4]; at 50.0 µM 95.8% | [5]; [8] 96% | [5]; at 50.0 µM 97% | [6]; [8] 90% | [6]; at 50.0 µM 94.4%
inactive: [1]; [7] 4% | [2]; [7] -7% | [3]; [7] -2% | [4]; [7] -3% | [4]; [8] 28% | [5]; [7] -8% | [6]; [7] 4%

O=S(=O)(Nc1ccccc1)c1ccccc1CC(O)(c1ccccc1)c1ccccc1
inactive: [1]; [7] 46% | [2]; [7] 67% | [4]; [7] 59% | [5]; [7] 40%
active: [1]; [8] 90% | [1]; at 50.0 µM 90% | [2]; [8] 94% | [2]; at 50.0 µM 93% | [3]; [7] 98% | [3]; [8] 94% | [3]; at 50.0 µM 91.2% | [4]; [8] 89% | [4]; at 50.0 µM 90.4% | [5]; [8] 90% | [5]; at 50.0 µM 90.4% | [6]; [7] 90% | [6]; [8] 90% | [6]; at 50.0 µM 89.2%

O=C(CC(O)(C(F)(F)F)C(F)(F)Cl)CC(O)(C(F)(F)F)C(F)(F)Cl (stereo not given)
active: [1]; [7] 94% | [1]; [8] 88% | [1]; at 50.0 µM 99.3% | [2]; [7] 92% | [2]; [8] 99% | [2]; at 50.0 µM 99.4% | [3]; [7] 91% | [3]; [8] 99% | [3]; at 50.0 µM 99.7% | [4]; [7] 89% | [4]; [8] 99% | [4]; at 50.0 µM 99% | [5]; [7] 86% | [5]; [8] 99% | [5]; at 50.0 µM 99.5% | [6]; [7] 94% | [6]; [8] 99% | [6]; at 50.0 µM 99.4%

Reference: PubChem BioAssay (NCI)
